From PubChem BioAssay AID1850 (Southern Research Specialized Biocontainment Screening …, 2009)
Screen size: about 310,000 compounds; about 1,000 (0.32%) were called active. Only a sample is shown. Measured potencies and affinities stand elsewhere. Values without a mark were called inactive. No rule for the calls is given here.

assay: Inhibition of PhoP regulon, Salmonella typhi GFP reporter cells, confirmation, 4 h (AID 1850); conditions: Salmonella Typhi PhoP-promoter GFP reporter, fluorescence, at 50 µM, hits give high values;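 also: 0% = induced wells with vehicle and 100% = uninduced wells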

SMILES	inhibition [%]
CCNc1ccc(C2(O)C(=O)c3ccccc3C2=O)cc1	-8.28
Oc1ccc(F)c2cccnc12	8.36
O=[N+]([O-])c1cc2cccnc2c2ncccc12	-13.3
O=[N+]([O-])c1cccc2c(Cl)ccnc12	5.29
O=[N+]([O-])c1ccc(O)c2cccnc12	2.39
Oc1c(I)cc(I)c2cccnc12	8.57
O=[N+]([O-])c1ccc(Cl)c2cccnc12	-13
Clc1cc2cccnc2c2ccccc12	-17.8
Cc1ccc([N+](=O)[O-])c2cccnc12	-3.26
Cc1oc2cc3oc(=O)c(CC(=O)NCC(=O)N[C@@H](C(=O)O)c4ccccc4)c(C)c3cc2c1C	3.13
Cc1ccccc1OCC(=O)Nc1nc2ccccc2[nH]1	9.79
COc1cccc(CN2CCNC(=O)C2CC(=O)N2CCOc3ccccc3C2)c1OC (centres undefined)	-0.13
O=c1cc(-c2ccccc2)nc(SCCOc2ccccc2Cl)[nH]1	3.72
Cc1ccc(C(=O)Nc2cccnc2)cc1S(=O)(=O)N1CCCC1	-5.54
O=c1[nH]c(=S)[nH]c(O)c1N=Nc1ccc2c(c1)OCO2	-4.29
Cc1ccc(Cl)cc1N1CCN(C(=O)Cc2ccc(-n3c(=O)[nH]c4ccsc4c3=O)cc2)CC1	2.93
O=C1Nc2ccccc2/C1=C/c1ccccc1F	-2.26
O=C(c1nc2ccccn2c1CN1CCN(c2ccccc2O)CC1)N1CCCC1	-2.41
OC(C#CCN1CCCCC1)c1ccccc1 (centres undefined)	-17.1
Cc1ccc(NC(=O)CSc2ncccc2C(=O)Oc2cccc([N+](=O)[O-])c2)cc1Cl	-7.7
CCOc1ccc(S(=O)(=O)NCCC(=O)NCc2cccnc2)cc1	9.15
C#CCOCCOCCOCCNc1nc(N2CCN(C(=O)CCCCCCCCCCNC(=O)[C@@H](CCC(=O)O)n3cc(CCCCCN)nn3)CC2)nc(N2CCN(C(=O)CCCCCCCCCCNC(=O)[C@H]([C@@H](C)CC)n3cc(CCCCCN)nn3)CC2)n1	-8.02
C#CCOCCOCCOCCNc1nc(N2CCN(C(=O)CCCCCCCCCCNC(=O)[C@H]([C@@H](C)CC)n3cc(CCCCCN)nn3)CC2)nc(N2CCN(C(=O)CCCCCCCCCCNC(=O)[C@@H]([C@H](C)O)n3cc(C)nn3)CC2)n1	60.5
C#CCOCCOCCOCCNc1nc(N2CCN(C(=O)CCCCCCCCCCNC(=O)[C@H]([C@@H](C)CC)n3cc(CCCCCN)nn3)CC2)nc(N2CCN(C(=O)CCCCCCCCCCNC(=O)[C@H](CCCCN)n3cc(CCCC(=O)O)nn3)CC2)n1	-21.1

SMILES	inhibition [%]
C#CCOCCOCCOCCNc1nc(N2CCN(C(=O)CCCCCCCCCCNC(=O)[C@H](CCCCN)n3cc(CCO)nn3)CC2)nc(N2CCN(C(=O)CCCCCCCCCCNC(=O)[C@@H]([C@H](C)O)n3cc(C)nn3)CC2)n1	-15.8
CCC(Oc1ccc(C)cc1)C(=O)Nc1ccc2c(c1)n(C)c(=O)n2C (centres undefined)	-3.92
CCNC(=O)CC1SC(=Nc2cccc3ccccc23)N(C)C1=O (centres undefined)	-5.94
CCN(CC(=O)NC(=O)Nc1ccccc1F)Cc1ccccc1	-3.48
CCN1CCN(C(=O)CCCn2c(C)c3cnn(-c4ccccc4)c(=O)c3c2C)CC1	-6.37
O=C(CN(CCO)c1ccccc1)Nc1ccc(Cl)c(S(=O)(=O)N2CCOCC2)c1	-1.19
Cc1ccc2[nH]c3c(NCc4ccccc4)ncnc3c2c1	-1.37
Clc1ccc2[nH]c3c(NCCN4CCOCC4)ncnc3c2c1	0.11
C=CCNc1ncnc2c1[nH]c1ccccc12	-0.69
Clc1ccc2[nH]c3c(NCC4CCCO4)ncnc3c2c1 (centres undefined)	-14
CCCNC(=O)c1oc2ccc3c(c2c1C)C=CC(C)(C)O3	-5.94
Cc1nc2ccccn2c1C(=O)NNC(=S)Nc1ccc(Cl)cc1	0.64
COc1ccc(C[C@H]2CN3C(=NC[C@H]3Cc3ccccc3)N2CCNC(=O)c2ccc(C)c(Br)c2)cc1	26.2
Cc1ccc(C(=O)NCCN2C3=NC[C@H](Cc4ccc(O)cc4)N3C[C@H]2Cc2ccc(O)cc2)cc1Br	12.4
O=C(Nc1ccnn1C1CCN(C/C=C/c2ccccc2)CC1)C1CCCC1	-2.03
COC(=O)C1=NN(c2ccc(C)cc2)C2(S1)SC(C(C)=O)=C(C)N2c1ccccc1 (centres undefined)	-16.3
COc1ccc(NCC(O)COc2ccc(C(C)(C)C)cc2)cc1 (centres undefined)	10.5
COc1ccc(CCNCC(O)COc2ccc(Cl)cc2)cc1OC (centres undefined)	5.92
Cc1cc(Cl)ccc1OCC(O)CNCCc1ccc(S(N)(=O)=O)cc1 (centres undefined)	-14.1
OC(CNCc1ccccc1)COc1ccccc1 (centres undefined)	18.5
OC(CNCCC(c1ccccc1)c1ccccc1)COc1ccccc1 (centres undefined)	-4.1
CC(=O)c1cccc(OCC(O)CNCCc2ccc(Cl)cc2)c1 (centres undefined)	4.73
OC(CNCc1ccc(Cl)cc1)COc1ccccc1 (centres undefined)	11.1
CC(C)(C)NCC(O)COc1ccc(Br)cc1 (centres undefined)	-6.26

SMILES	inhibition [%]
CC1=NN(C(=O)c2c(Br)cnn2C)C(O)(C(F)(F)F)C1 (centres undefined)	14.8
CC(C)(C)c1ccc(C(=O)NNC(=S)NC(=O)c2cccnc2)cc1	7.73
CCn1c(SCC(=O)Nc2oc(C)c3c(C)n[nH]c(=O)c23)nc2sc(C)c(C)c2c1=O	-1.81
CCOc1ccc(NC(=O)C2CCCN(S(=O)(=O)c3ccc4[nH]c(=O)ccc4c3)C2)cc1 (centres undefined)	4.78
COc1ccc(NC2c3ccccc3C(=O)N2c2ccccn2)cc1 (centres undefined)	0.4
COc1ccc(C(C)=O)cc1CSc1nnc(Nc2ccc(C)cc2)s1	7.09
Cc1nn2c(-c3cccnc3)ccnc2c1-c1ccccc1	-4.51
COc1ccc(N2C(=O)CC(C#N)=C2N)cc1	17.1
COc1ccc(-n2nc(C)c3c(=O)c4c([nH]c32)CCCC4)cc1	7.61
Cc1cccc(NC(=O)CN2C(=O)C(C)Oc3ccccc32)n1 (centres undefined)	-5.84
CN1C(=O)Cc2cc(S(=O)(=O)N3CCN(c4ccc(Cl)cc4)CC3)ccc21	3.82
C=CCc1c(C)nc(C)nc1N/N=C/c1ccccc1O	-9.46
COc1ccc(OCCCC(=O)OC(C)C(=O)Nc2cccc(C(C)=O)c2)cc1 (centres undefined)	15.1
O=C(Cn1cc([N+](=O)[O-])ccc1=O)NCc1ccc(Cl)cc1Cl	-7.2
CC(C)N(CCNCC(O)COc1ccc(C(C)(C)c2ccccc2)cc1)C(C)C (centres undefined)	-17.3
COC(=O)c1ccc(CNCC(O)COc2ccc(-c3ccccc3)cc2)cc1 (centres undefined)	10.8
COc1ccc(OC)c(-n2nnnc2SCC(=O)NCc2ccc3c(c2)OCO3)c1	0.94
c1ccc2c(c1)[nH]c1cnccc12	7.53
COc1ccc2[nH]c3c(=S)nc[nH]c3c2c1	3.32
c1ccc2c(c1)[nH]c1ccncc12	-9.87
COc1ccc2[nH]c3c(Cl)ncnc3c2c1	1.3
COc1cc(NC(=O)CSc2nnc(-c3ccncc3)n2C2CCCCC2)ccc1NC(=O)c1ccco1	-17.8
Cc1cc(C)c(S(=O)(=O)N2CCC(C(N)=O)CC2)cc1C	16.3
COc1ccc(-c2sc(Nc3ccc(F)c(F)c3F)nc2CCC(=O)NN)cc1	4.23

SMILES	inhibition [%]
CS(=O)(=O)N1N=C(c2ccco2)CC1c1ccccc1 (centres undefined)	-3.63
NC(=O)C1CCN(C(=O)/C=C/c2cc(Br)ccc2F)CC1	-0.48
CCOC(=O)CNC(=S)NN(C)C	10.8
CC(C)(C)OC(=O)N[C@@H](Cc1ccccc1)C(=O)N1CCC(C(=O)N[C@@H](CCC(N)=O)C(=O)O)CC1	-2.12
CCOc1ccc(CCNC(=O)c2cc(=O)[nH]c3ccc(S(=O)(=O)N(CC)CC)cc23)cc1OCC	-9.13
O=C1C(=O)c2cccc3cccc1c23	-2.11
O=C1C=C(O)c2cccc3cccc1c23	-13.1
CCOc1cc(N2CCOCC2)c(OCC)cc1NC(=O)CC12CC3CC(CC(C3)C1)C2	-0.45
COc1ccccc1Nc1nc(Cl)nc(NC(C)(C)C)n1	-9.98
Clc1ccc(-c2nc(Cc3ccccc3)no2)cc1	11.6
OCCNCc1cc(Br)ccc1OCc1ccccc1	-2.3
OCCNCc1cc(Br)ccc1OCc1ccc(F)cc1	10.4
CCSP1(=S)N=C(N2CCOCC2)C(C#N)=C2CCCN21 (centres undefined)	-5.06
Cc1cccc(NCC(=O)N/N=C\c2cccn2C)c1	-0.18
O=C(NNC(=O)c1ccccc1O)c1ccco1	14.9
O=C(NC(=S)Nc1ccc(NC(=O)c2cccs2)cc1)c1ccco1	-1.46
O=C(Nc1ccc(NC(=O)c2cccs2)cc1)c1ccc(Br)o1	3.54
O=C(NNC(=O)c1cccs1)c1ccco1	0.32
COc1ccc(C(=O)NNC(=S)NC(=O)/C=C/c2cccs2)cc1	12
O=C(NNC(=O)c1cccs1)c1ccc(Br)o1	-19.9
O=C(NC(=S)NNC(=O)c1ccccc1O)c1cccs1	7.92
O=C(NC(=S)NNC(=O)c1cc2ccccc2cc1O)c1ccco1	-70.1
